Reference: PubChem BioAssay (NCI)
Compounds without any hit were thinned out: in the full panel of roughly 83,000, 20% have a hit.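 Cells were grown in 96-well plates and exposed to the test compound at a single concentration for 48 hours; results are reported as percent growth, with values below 10 considered active.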 Calls of active or inactive are those of the source.

How the values were obtained:
Experiment in all cases: NCI-60 one-dose screen, 48 h (100 = growth as untreated, 0 = no growth, -100 = all killed)
[1] = system: HCT-15 colon
[2] = system: HT29 colon
[3] = system: SNB-75 CNS
[4] = system: SNB-19 CNS
[5] = system: U251 CNS
[6] = system: PC-3 prostate
[7] = system: SK-MEL-5 melanoma
[8] = system: UACC-62 melanoma
[9] = system: LOX IMVI melanoma
[10] = system: SK-MEL-28 melanoma
[11] = system: SK-MEL-2 melanoma
[12] = system: EKVX NSCLC
[13] = system: SN12C renal
[14] = system: UO-31 renal
[15] = system: TK-10 renal
[16] = system: ACHN renal; conditions: 10 µM unless noted
[17] = system: CAKI-1 renal; conditions: 10 µM unless noted
[18] = system: A498 renal
[19] = system: CCRF-CEM leukemia; conditions: 10 µM unless noted
[20] = system: MOLT-4 leukemia

Measured: growth

Cc1c(C(=O)OCCCCOC(=O)c2c(C)n(C)c3scc[n+]23)[n+]2ccsc2n1C
inactive: [1]; 10 µM unless noted 106% | [2]; 10 µM unless noted 107% | [3]; 10 µM unless noted 80.5% | [4]; 10 µM unless noted 101% | [5]; 10 µM unless noted 103% | [6]; 10 µM unless noted 92.3% | [7]; 10 µM unless noted 142% | [8]; 10 µM unless noted 95.7% | [9]; 10 µM unless noted 102% | [10]; 10 µM unless noted 104% | [11]; 10 µM unless noted 106% | [12]; 10 µM unless noted 95.6% | [13]; 10 µM unless noted 90.8% | [14]; 10 µM unless noted 78.9% | [15]; 10 µM unless noted 114% | [16] 97.2% | [17] 101% | [18]; 10 µM unless noted 156% | [19] 96.4% | [20]; 10 µM unless noted 94.9%

COc1ccc(Oc2nc(Nc3ccc(N4CCOCC4)cc3)ncc2NC(=O)c2cccc(C(F)(F)F)c2)cc1
inactive: [1]; 10 µM unless noted 58.6% | [2]; 10 µM unless noted 42.2% | [3]; 10 µM unless noted 82.3% | [4]; 10 µM unless noted 87.5% | [5]; 10 µM unless noted 69.3% | [6]; 10 µM unless noted 53.7% | [7]; 10 µM unless noted 92.2% | [8]; 10 µM unless noted 78.4% | [9]; 10 µM unless noted 52.4% | [10]; 10 µM unless noted 99.5% | [11]; 10 µM unless noted 97.2% | [12]; 10 µM unless noted 81.3% | [13]; 10 µM unless noted 85.8% | [14]; 10 µM unless noted 71.2% | [15]; 10 µM unless noted 93% | [16] 79.9% | [17] 88.9% | [18]; 10 µM unless noted 63.4% | [19] 49.9% | [20]; 10 µM unless noted 43.7%

Cc1ccccc1SSc1ccccc1C
inactive: [1]; 10 µM unless noted 17.9% | [2]; 10 µM unless noted 23.6% | [3]; 10 µM unless noted 123% | [4]; 10 µM unless noted 84.2% | [5]; 10 µM unless noted 87.6% | [6]; 10 µM unless noted 66.7% | [7]; 10 µM unless noted 89.6% | [8]; 10 µM unless noted 78.8% | [9]; 10 µM unless noted 72% | [10]; 10 µM unless noted 121% | [11]; 10 µM unless noted 24.3% | [12]; 10 µM unless noted 114% | [13]; 10 µM unless noted 84.9% | [14]; 10 µM unless noted 78.4% | [15]; 10 µM unless noted 85.5% | [17] 60.5% | [18]; 10 µM unless noted 96.2% | [19] 79% | [20]; 10 µM unless noted 83.9%
active: [16] 0.0765%

CC(=O)/C=C/c1ccc(N(C)Cc2ccc(C(C)(C)C)cc2)cc1
active: [1]; 100 µM -36.9% | [3]; 100 µM -59.5% | [4]; 100 µM -31.2% | [5]; 100 µM -100% | [6]; 100 µM -26.1% | [7]; 100 µM -100% | [8]; 100 µM -57.1% | [9]; 100 µM -100% | [10]; 100 µM -82.3% | [11]; 100 µM -69.2% | [12]; 100 µM -39.2% | [13]; 100 µM -81.1% | [14]; 100 µM -100% | [15]; 100 µM -13.7% | [18]; 100 µM -95.6% | [19] -12.1% [100 µM] | [20]; 100 µM -38.9%
inactive: [1]; 10 µM 87.5% | [3]; 10 µM 102% | [4]; 10 µM 110% | [5]; 10 µM 89.8% | [6]; 10 µM 77.6% | [7]; 10 µM 74.7% | [8]; 10 µM 78.8% | [9]; 10 µM 80.1% | [10]; 10 µM 92.5% | [11]; 10 µM 99.7% | [12]; 10 µM 106% | [13]; 10 µM 90.6% | [14]; 10 µM 78.5% | [15]; 10 µM 115% | [16] 98.4% | [18]; 10 µM 87.9% | [20]; 10 µM 62.2%

CC(=O)/C=C/c1ccc(OCc2ccc(C(C)(C)C)cc2)cc1
active: [2]; 100 µM 8.01% | [3]; 100 µM -11.6% | [7]; 100 µM -6.85% | [8]; 100 µM -3.4% | [10]; 100 µM -1.32% | [11]; 100 µM -21.6% | [18]; 100 µM -94.2%
inactive: [1]; 10 µM 64.7% | [1]; 100 µM 22.2% | [2]; 10 µM 42.4% | [3]; 10 µM 94.7% | [4]; 10 µM 98.5% | [4]; 100 µM 28.5% | [5]; 10 µM 88.9% | [5]; 100 µM 37.7% | [6]; 10 µM 79.1% | [6]; 100 µM 14% | [7]; 10 µM 50.3% | [8]; 10 µM 74.2% | [9]; 10 µM 62.3% | [9]; 100 µM 32% | [10]; 10 µM 85.5% | [11]; 10 µM 91.5% | [12]; 10 µM 95.1% | [12]; 100 µM 24.8% | [13]; 10 µM 80% | [13]; 100 µM 28.1% | [14]; 10 µM 68.6% | [14]; 100 µM 14.8% | [15]; 10 µM 111% | [15]; 100 µM 55.1% | [16] 82.6% | [18]; 10 µM 80.4% | [19] 28% [100 µM] | [20]; 10 µM 68.3% | [20]; 100 µM 13.1%

O=C(Cn1cc(CN2CCN(c3ccnc4cc(Cl)ccc34)CC2)nn1)Nc1cccc([N+](=O)[O-])c1
inactive: [1]; 10 µM unless noted 102% | [2]; 10 µM unless noted 101% | [3]; 10 µM unless noted 83.4% | [4]; 10 µM unless noted 90.3% | [5]; 10 µM unless noted 81.6% | [6]; 10 µM unless noted 58.5% | [7]; 10 µM unless noted 70.1% | [8]; 10 µM unless noted 70.8% | [9]; 10 µM unless noted 85.1% | [10]; 10 µM unless noted 104% | [11]; 10 µM unless noted 97.1% | [12]; 10 µM unless noted 94.4% | [13]; 10 µM unless noted 92.9% | [14]; 10 µM unless noted 63.4% | [15]; 10 µM unless noted 105% | [16] 87.7% | [17] 76.4% | [18]; 10 µM unless noted 90.7% | [19] 33.8% | [20]; 10 µM unless noted 80%
